This is an account of results in PubChem BioAssay AID977607 (Broad Institute, 2014).

Screen size: about 1,500 compounds; about 460 (31%) were called active. About 1% were inconclusive and are not listed. The list is a sample of the results. Results with a measured potency or affinity are listed apart. A number with no mark means an inactive call.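 Rule for the calls: active = curve reaches 40% activation over neutral controls at an AC40 no higher than the top valid tested concentration; inconclusive = no clear call, values can overlap the other calls; inactive = signal moving opposite to the expected increase, and the rest.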

A short description of this experiment: GLuc-reported insulin release enhancers, glucose-stimulated beta cells – cell-based, INS-1E, Gaussia luciferase, luminescence, cherry-pick, set 2, dose response (AID 977607).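 Note: 0% = median of the plate neutral control wells.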 Particulars: INS-1E GLuc insulin secretion reporter, 2-3 h, active compounds read high; at 35 µM, 100% = signal doubled over neutral wells unless noted.
Turning to `O=C(c1cc(-c2ccc(F)cc2)nc2ccccc12)N1CCN(C2CCS(=O)(=O)C2)CC1` (configuration not stated), the max activation is -24.6% [at 0.0016 µM, 100% = signal doubled over neutral wells]. Take `CC(=O)c1cccc(N(CC(=O)NC2CCCCC2)C(=O)Cn2nnc(-c3ccccc3)n2)c1`: the max activation was -24.8% [at 0.0016 µM, 100% = signal doubled over neutral wells].

Regarding `CCOc1nc(-c2ccccc2)c2cc(Br)ccc2n1`, the max activation is 13.2%. On to `COc1ccc(C(=O)Nc2nnc(-c3ccco3)s2)cc1`, for which the max activation is -13.7% [at 0.135 µM, 100% = signal doubled over neutral wells]. On to `NC(=O)C1CCN(C(=O)CCNS(=O)(=O)c2ccccc2F)CC1`, for which the max activation was 14.1% [at 1.2 µM, 100% = signal doubled over neutral wells]. With `CCn1cc(C(=O)O)c(=O)c2cc(F)c(N3CCN(C(=S)NC(=O)c4cccc(C)c4)CC3)cc21` the figure was -20.5%; with `CCOc1ccc(CCNC(=O)COC(=O)c2cccc(N(C)C)c2)cc1OCC`, -44%. The same measure for `CC(C)CC(=O)Nc1cccc(-c2nc3ncccc3o2)c1`: -18.2% [at 0.0016 µM, 100% = signal doubled over neutral wells]; for `COc1ccc(S(=O)(=O)N2CCCCC2)cc1NC(=O)C1CCCC1`: -27.7% [at 0.135 µM, 100% = signal doubled over neutral wells]; for `CN1CCN(c2ccc(NC(=O)c3ccc(Oc4ccccc4)cc3)cc2)CC1`: -14.3% [at 0.015 µM, 100% = signal doubled over neutral wells]. The same measure for `O=C(NCc1ccccc1)c1cccnc1Sc1ccccc1`: 14.4% [at 3.8 µM, 100% = signal doubled over neutral wells]. Take `CCOCCCn1c(SCc2ccccc2)nnc1-c1ccncc1`: the max activation is 27.1% [at 1.2 µM, 100% = signal doubled over neutral wells].

For the compound `CNc1nc(-c2ccccc2)cc(-c2ccccc2)n1`, the max activation was -32.2%.

As to `CC(C)Cc1nc2n[nH]c(N)c2c2c1COC(C)(C)C2`, the max activation was 33.4%. In the case of `CCCCOc1ccc(SCCCN2CCOCC2)cc1`, the max activation is -17.1% [at 11 µM, 100% = signal doubled over neutral wells]. The same measure for `CC(=O)Oc1ccccc1C(=O)OCCN=C1NS(=O)(=O)c2ccccc21`: -19.1% [at 0.046 µM, 100% = signal doubled over neutral wells]. With `CCOC(=O)c1cc(-c2ccc(Cl)s2)nc2c1c(C)nn2C` the figure was 61.3%; with `N#Cc1cccnc1Nc1cccc(Cl)c1`, 31.6%; with `CCNC(=O)C1(C)CCCN1C(=O)c1cc(OC)c(OC)c(OC)c1` (configuration not stated), -19.1% [at 0.135 µM, 100% = signal doubled over neutral wells]. With `CC(=O)Nc1ccc(Nc2nc(-c3c(C)nc4ccccn34)cs2)cc1` the figure was -20% [at 11 µM, 100% = signal doubled over neutral wells]; with `O=C(Nc1cccc(Cl)c1)Nc1nc(-c2ccc(Cl)cc2)cs1`, -37.7% [at 11 µM, 100% = signal doubled over neutral wells]; with `Cc1ccc(-c2cc(C(=O)Nc3nn[nH]n3)c3ccccc3n2)c(C)c1`, -12.2% [at 1.2 µM, 100% = signal doubled over neutral wells]. As for `Cc1ccc2c(c1)C=CC(C#N)N2C(=O)c1ccccc1` (configuration not stated), the max activation was 36.1%. With `Cc1ccc(C(OCC(O)CNCc2ccc(F)cc2)c2ccccc2)cc1` (configuration not stated) the figure was 97.1%; with `O=C(COc1nncc2ccccc12)NCC(F)(F)F`, 25.7%; with `CCOC(=O)CN1C(=O)[C@]2(OCCC=C[C@H]2C)c2ccccc21`, 33.6%. With `C1CCN(CCCNC2C3CC4CC(C3)CC2C4)C1` (configuration not stated) the figure was -11.8% [at 0.0016 µM, 100% = signal doubled over neutral wells]. With `CCc1nc2c(nnn2Cc2ccc(F)cc2)c(=O)[nH]1` the figure was -16% [at 0.42 µM, 100% = signal doubled over neutral wells]; with `COc1ccc(-c2cc(-c3ccco3)[nH]c(=O)c2C#N)cc1OC`, -12.7% [at 3.8 µM, 100% = signal doubled over neutral wells]; with `COc1ccc(CC(=O)N2CCc3cc(OC)c(OC)cc3C2)cc1`, 20%. Turning to `O=C(Nc1ccc(NC(=O)c2cccs2)cc1)c1ccc(Br)o1`, the max activation was -18.3% [at 0.135 µM, 100% = signal doubled over neutral wells].

`O=C(Nc1nnc(CCS(=O)(=O)c2ccc3ccccc3c2)s1)c1cccs1`: the max activation is -24% [at 0.015 µM, 100% = signal doubled over neutral wells]. The same measure for `CC1(C)N=C(c2ccccc2)C(c2ccccc2)=N1`: 33.2%; for `CCOC(=O)c1cc(-c2ccncc2)nc2c1c(C)nn2-c1ccccn1`: -16.4% [at 0.005 µM, 100% = signal doubled over neutral wells]; for `CCOC(=O)Cn1nc(-c2ccccc2)c(-c2ccccc2)nc1=O`: -19.8% [at 0.005 µM, 100% = signal doubled over neutral wells]. Turning to `CCOc1ncccc1C(=O)OCC(=O)NCCc1ccc(S(N)(=O)=O)cc1`, the max activation is -12.8% [at 0.046 µM, 100% = signal doubled over neutral wells]. Regarding `Cc1ccc(-n2cc(CNCCCn3ccnc3C)c(-c3ccc(F)cc3)n2)cc1`, the max activation was -12.6% [at 1.2 µM, 100% = signal doubled over neutral wells]. The same measure for `COc1ccc(S(=O)(=O)N(C)c2ccc(C(=O)N3CCCC3)cc2)cc1OC`: -12.8% [at 3.8 µM, 100% = signal doubled over neutral wells]. The same measure for `O=C(O)c1ccc(S(=O)(=O)N2CCC3(CC2)CC(=O)c2ccccc2O3)cc1`: -16.3% [at 1.2 µM, 100% = signal doubled over neutral wells]; for `CCCN1C[C@@H](C)[C@@H](OC)CN(C)C(=O)c2ccc(NC(=O)c3cccc(F)c3)cc2OC[C@H]1C`: -15.7% [at 0.005 µM, 100% = signal doubled over neutral wells]. With `O=C(Nc1cccc(Cl)c1)c1cnn2cccnc12` the figure was 29.7%; with `CCc1nc2ccc(C(=O)NCCCN3CCCC3=O)cn2c1N(CCC(C)C)CCN(C)C`, -19.8% [at 0.42 µM, 100% = signal doubled over neutral wells]. As to `CC(=O)c1cccc(-c2csc3ncnc(Sc4nnnn4C)c23)c1`, the max activation was -11.8% [at 0.005 µM, 100% = signal doubled over neutral wells]. The same measure for `CCN(CC)C(=O)C1(P(=O)(c2ccccc2)c2ccccc2)CCC1`: -17.4% [at 0.42 µM, 100% = signal doubled over neutral wells]; for `O=C(c1ccco1)N(Cc1ccc(Cl)cc1)C1CCS(=O)(=O)C1` (configuration not stated): 17.8%; for `CCn1nnnc1NCc1ccc(OCc2c(F)cccc2Cl)c(OC)c1`: -22.7% [at 1.2 µM, 100% = signal doubled over neutral wells]. The same measure for `O=c1c(Cc2ccc(Cl)cc2Cl)c(O)ccn1CC(F)(F)F`: 17.3%. With `COc1ccc(CNC(=O)C2Cc3c(-c4ccccc4)ccnc3O2)cc1OC` (configuration not stated) the figure was -21.6% [at 11 µM, 100% = signal doubled over neutral wells]; with `C/C(Cl)=C\Cn1c(N2CCCC2)nc2c1c(=O)n(C)c(=O)n2C`, -30.4% [at 1.2 µM, 100% = signal doubled over neutral wells]; with `CCNc1nc(NCC)nc(N(C#N)C(C)C)n1`, 28.6% [at 11 µM, 100% = signal doubled over neutral wells]. Turning to `Cc1nc2ccccc2c2nc(NC(=O)C(F)(F)F)nn12`, the max activation is -15.5% [at 11 µM, 100% = signal doubled over neutral wells]. The same measure for `CN(C)c1ccc(/C=N/NC(=O)c2ccccc2Cl)cc1`: -9.59% [at 0.046 µM, 100% = signal doubled over neutral wells]; for `CC(C)Oc1ccc(Br)cc1C(=O)N/N=C/c1c[nH]c2ccccc12`: -45.1%; for `NC(=O)c1ncn([C@@H]2O[C@H](C(=O)N[C@H](Cc3ccccc3)C(=O)O)[C@@H](O)[C@H]2O)n1`: -32.5%. With `COc1ccc(N2CCN(C(c3cccs3)C(C)NC(=O)C(=O)N3CCOCC3)CC2)cc1` (configuration not stated) the figure was -16.6% [at 3.8 µM, 100% = signal doubled over neutral wells]; with `Cc1ccc(NC(=O)CC2S/C(=N/N=C/c3c[nH]c4ccccc34)NC2=O)cc1` (configuration not stated), 19.8% [at 3.8 µM, 100% = signal doubled over neutral wells].

Take `Cc1ccc(CC2S/C(=N/c3ccccn3)NC2=O)cc1` (configuration not stated): the max activation was -16.1% [at 0.42 µM, 100% = signal doubled over neutral wells].
